Among the data in PubChem BioAssay (EPA / NIEHS) are AC50 and outcome values, retold here.

The nature of experiment [1]: Tanguay_ZF_120hpf_ActivityScore_legacy: (Legacy) Oregon State University Tanguay Lab 120 Hour Post-fertilization zebrafish Assay Score for Activity (AID 2283742).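 As to AC50: dechorionated Tropical 5D wild-type zebrafish embryos held singly per well; static exposure from 6 hpf until 120 hpf at 28 °C.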 A digest of the protocol:
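Embryos are staged, enzymatically dechorionated at 4 hpf, placed individually at 6 hpf, then held in test chemical (0.64% DMSO) at 28C until 120 hpf. Mortality and malformations are scored by brightfield, with non-mortality endpoints skipped for dead embryos.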

The nature of experiment [2]: ArunA_CellTiter_hNC: Viability Assessment in the ArunA Biomedical's Oris Neural Crest (hNC) Cell Migration Assay (AID 2283752). The procedure, abridged: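 Human H9-derived neural crest stem cells were plated at 60,000 per well on Matrigel in growth medium with LIF and bFGF, incubated 16 h at 37C, then exposed to chemical for 72 h. Viability was read with CellTiter Aqueous One as loss of signal versus DMSO.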

Experiment [3] in a line: ArunA_CellTiter_hNP: Viability Assessment in the ArunA Biomedical's Oris Neural Crest (hNC) Cell Migration Assay (AID 2283753). The procedure, abridged: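 H9-derived hNP1 neuroprogenitors, 60,000/well on Matrigel, cultured 16 h, then 72 h chemical exposure in test medium. Cell titer via CellTiter Aqueous One; positive-direction fit vs DMSO.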
Experiment [4] can be described thus: ArunA_Migration_hNP: ArunA Biomedical's Oris Neuroprogenitor (hNP) Cell Migration Assay (AID 2283754). A digest of the protocol: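 Human H9-derived hNP1 neuroprogenitors on Matrigel with LIF/bFGF, plated around seeding stoppers for 16 h at 37C; stoppers removed at start of 72 h chemical exposure. Calcein-AM staining, fluorescence 494/517 nm in detection zone; loss-of-signal vs DMSO; cytochalasin D control.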

Experiment [5] in a line: ArunA_Migration_hNC: ArunA Biomedical's Oris Neural Crest (hNC) Cell Migration Assay (AID 2283755). The procedure, abridged:
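Human H9-derived neural crest stem cells, 60,000/well on Matrigel, 16 h at 37C, then 72 h chemical exposure after seeding-stopper removal. Migration into detection zone read as calcein-AM fluorescence (ex494/em517), relative to DMSO.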

Experiment [6] can be described thus: ArunA_NOG_NucleusCount: ArunA Biomedical's Neurite Outgrowth (NOG) Assay for Nucleus Count (AID 2283756). The procedure, abridged: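 Human H9-derived differentiated neurons were exposed for 48 h right after seeding. Hoechst-stained nuclei gated by size and intensity were counted by automated high-content imaging as viable neurons. Loss of signal vs DMSO.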
Experiment [7] in a line: ArunA_NOG_NeuritesPerNeuron: ArunA Biomedical's Neurite Outgrowth (NOG) Assay for Neurites Per Neuron (AID 2283758). A digest of the protocol: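 Differentiated human H9-derived neurons exposed to chemicals for 48 h from seeding, then stained with Hoechst and βIII-tubulin/DyLight 488. Automated imaging counted neurites (processes >10 um) per valid neuron; loss of signal versus DMSO scored.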

Experiment [8] has as its target Luciferin 4-monooxygenase (Photinus pyralis) (UniProt P08659). Kind of experiment: CCTE_Simmons_QuantiLum_inhib_2: CCTE's Firefly Luciferase Inhibition Assay, Simmons Lab (AID 2283767). A digest of the protocol:
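Recombinant firefly luciferase (5 ng/well, 200 mM potassium phosphate with 1 mg/ml BSA) was exposed to 8 concentrations from 5 nM to 87.5 uM (final, 0.5% DMSO) for 30 min at 37C in the dark. Loss of luminescence versus DMSO was read after injecting D-luciferin/ATP-analogue reagent.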

The target of experiment [9] is zebrafish Estrogen Receptor (ESR1), esr1 (gene 259252) (UniProt P57717). Kind of experiment: ATG_zfER1_XSP1: Attagene TRANS-FACTORIAL Multi-Species (XSP1) HepG2 Assay for zebrafish Estrogen Receptor (ESR1) (AID 2283772). The procedure, abridged:
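Exogenous chimeric receptor-GAL4 activity is measured in transiently transfected human HepG2 liver cells after 24 h compound exposure. Reporter transcripts are detected by RT-PCR and fluorescent capillary electrophoresis, analysed for signal gain relative to DMSO.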

Experiment [10] relates to zebrafish Estrogen Receptor (ESR2B), gene 317733. Put plainly: ATG_zfER2b_XSP1: Attagene TRANS-FACTORIAL Multi-Species (XSP1) HepG2 Assay for zebrafish Estrogen Receptor (ESR2B) (AID 2283773). A digest of the protocol: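 Gain-of-signal endpoint relative to DMSO: reporter transcript levels quantified by RT-PCR and capillary electrophoresis after 24 h compound exposure of HepG2 cells expressing a zebrafish ER2b-Gal4 chimera.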

Experiment [11] has as its system frog Estrogen Receptor (ESR2), gene 100174814. Put plainly: ATG_frER2_XSP1: Attagene TRANS-FACTORIAL Multi-Species (XSP1) HepG2 Assay for frog Estrogen Receptor (ESR2) (AID 2283774). A digest of the protocol: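 Transactivation of an exogenous receptor-Gal4 fusion is tracked in transfected HepG2 cells via induced reporter transcript levels. After 24 h treatment, RT-PCR with capillary electrophoresis quantifies signal gain over DMSO.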

A short description of experiment [12]: ACEA_AR_agonist_AUC_viability: ACEA Biosciences xCELLigence Real-Time Cell Analysis on Androgen Receptor Agonism for Viability (AID 2283775).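 As to AC50: viability read 80 hours after compound addition.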 The procedure, abridged: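 Read-out is area under the impedance curve at 80 h post-dose in 22Rv1 cells, with DMSO as baseline and signal loss taken as reduced viability. Compounds ran in duplicate from 100 uM final.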

Experiment [13] can be described thus: ACEA_AR_antagonist_AUC_viability: ACEA Biosciences xCELLigence Real-Time Cell Analysis on Androgen Receptor Antagonism for Viability (AID 2283776).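 Also: area under impedance growth curve at 80 h after dosing as viability; hits lower the growth signal relative to DMSO meaning cytotoxicity.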 The procedure, abridged: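 22Rv1 human prostate cancer cells were seeded on electrode plates, monitored overnight, then exposed to eight 1:4 dilutions from 100 uM final. Impedance-based growth kinetics at 80 h gave an AUC viability endpoint normalized to DMSO.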

Experiment [14] relates to frog Estrogen Receptor (ESR1), gene 398734. Put plainly: ATG_frER1_XSP1: Attagene TRANS-FACTORIAL Multi-Species (XSP1) HepG2 Assay for frog Estrogen Receptor (ESR1) (AID 2283777). A digest of the protocol:
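Human hepatoma HepG2 cells carried transiently transfected multiplexed Gal4-driven reporters and were exposed to test chemicals for 24 hours. Transcripts were quantified by fluorescent RT-PCR with capillary electrophoresis, referenced to DMSO.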

Experiment [15] has as its system Thyroperoxidase (TPO), gene 445522. Put plainly: CCTE_Simmons_GUA_TPO: CCTE's Guaiacol Assay for Thyroperoxidase (TPO) Inhibition, Simmons Lab (AID 2283750). A digest of the protocol:
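Porcine thyroid microsomes (25 ug) in 200mM potassium phosphate, preincubated 30 s at 37C with compound (8 concentrations, 5 nM–87.5 uM) and 35mM guaiacol; 1mM H2O2 starts reaction. Absorbance change at 450nm over first 80 s; loss of signal versus DMSO, three replicates.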

The subject of experiment [16] is zebrafish Androgen Receptor (AR), gene 100005148. Put plainly: ATG_zfAR_XSP1: Attagene TRANS-FACTORIAL Multi-Species (XSP1) HepG2 Assay for zebrafish Androgen Receptor (AR) (AID 2283771). The procedure, abridged: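 HepG2 cells were transiently transfected with a zebrafish AR-GAL4 reporter system and partially stimulated with 3 nM 6-alpha-fluorotestosterone. Reporter mRNA was measured after 24 h dosing by RT-PCR with capillary electrophoresis, and gain-of-signal was fitted relative to DMSO.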

“And” between values parts separate entries of the source, which are not always exact repeats. Equal values may be shown once. Results filed as inconclusive are left out. Some structures have more than one record in an assay (separate samples or runs), and their calls can disagree. The source made the active and inactive calls. The calls were made as follows: active = hit-call score of the fitted dose curve at least 0.9, where 1 is the maximum; inconclusive = response in the unintended direction; inactive = score below 0.9.

The AC50 is the concentration giving half of the maximal activity seen.

Sequence of Luciferin 4-monooxygenase (Photinus pyralis) (P08659 whole entry, looked up): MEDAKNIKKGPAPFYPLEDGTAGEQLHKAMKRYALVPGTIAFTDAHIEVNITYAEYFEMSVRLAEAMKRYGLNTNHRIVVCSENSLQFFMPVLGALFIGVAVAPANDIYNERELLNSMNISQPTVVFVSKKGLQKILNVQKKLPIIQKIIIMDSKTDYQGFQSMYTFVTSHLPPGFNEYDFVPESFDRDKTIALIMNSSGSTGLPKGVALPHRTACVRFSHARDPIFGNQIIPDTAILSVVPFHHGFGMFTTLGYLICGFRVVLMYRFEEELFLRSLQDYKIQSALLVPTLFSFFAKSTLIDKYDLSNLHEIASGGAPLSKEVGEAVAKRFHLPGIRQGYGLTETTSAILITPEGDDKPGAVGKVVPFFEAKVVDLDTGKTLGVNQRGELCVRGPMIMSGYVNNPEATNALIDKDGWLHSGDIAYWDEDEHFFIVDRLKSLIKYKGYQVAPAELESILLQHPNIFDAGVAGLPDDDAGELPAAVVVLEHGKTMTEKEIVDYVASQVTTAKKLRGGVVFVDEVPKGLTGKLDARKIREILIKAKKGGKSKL
Sequence of zebrafish Estrogen Receptor (ESR1), esr1 (gene 259252) (P57717 whole entry, looked up, the tested form may be a part): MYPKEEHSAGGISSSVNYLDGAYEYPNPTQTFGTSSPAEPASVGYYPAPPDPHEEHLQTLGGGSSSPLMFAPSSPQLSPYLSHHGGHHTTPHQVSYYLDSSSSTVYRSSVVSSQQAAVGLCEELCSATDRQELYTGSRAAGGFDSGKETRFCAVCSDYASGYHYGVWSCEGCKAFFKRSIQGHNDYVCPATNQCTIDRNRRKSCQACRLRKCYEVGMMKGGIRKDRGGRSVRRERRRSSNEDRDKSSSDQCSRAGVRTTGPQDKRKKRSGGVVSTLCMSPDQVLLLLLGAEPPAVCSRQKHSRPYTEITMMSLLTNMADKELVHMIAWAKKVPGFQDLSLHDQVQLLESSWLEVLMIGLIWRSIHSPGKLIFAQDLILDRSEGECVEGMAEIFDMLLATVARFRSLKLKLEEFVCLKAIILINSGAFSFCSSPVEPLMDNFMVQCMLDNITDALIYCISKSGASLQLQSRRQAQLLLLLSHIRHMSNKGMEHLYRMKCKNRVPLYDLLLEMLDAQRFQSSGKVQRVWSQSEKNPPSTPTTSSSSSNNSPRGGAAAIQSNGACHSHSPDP

For `CC(C)(c1ccc(O)cc1)c1ccc(O)cc1`, the AC50 in [1] is 45 µM (active) and 33.6 µM (active) and 35.6 µM (active); in experiment [9] it was 1.26 µM (active); in [10], 0.811 µM (active); in [11], 0.374 µM (active); in experiment [12], 41.4 µM (active); in experiment [13], 40.9 µM (active). For the same compound, the concentration at half-maximal activity (AC50) in experiment [14] was 0.163 µM (active). The result in [2], in experiment [3], in experiment [4], in experiment [5], in [6] and in experiment [7] was inactive. Moreover, the call in experiment [8] was inactive.

Take `O=C(Nc1ccc([N+](=O)[O-])cc1Cl)c1cc(Cl)ccc1O`: the call in [1] and in experiment [8] was inactive. Moreover, the AC50 in experiment [12] is 0.723 µM (active); in [13], 0.821 µM (active).

With `CSC(=O)c1cccc2nnsc12`, the outcome in experiment [1], in experiment [15], in experiment [8] and in experiment [13] was inactive.

As to `C#CCOC(=O)[C@@H](C)Oc1ccc(Oc2ncc(Cl)cc2F)cc1`, in experiment [1], the compound was classed as inactive. For the same compound, the AC50 in experiment [12] is 18.2 µM (active); in experiment [13], 23.1 µM (active).

Consider `CCCCC(CC)CN1C(=O)C2C3C=CC(C3)C2C1=O` (stereo not given), for which the result in experiment [1], in experiment [16], in [9] and in experiment [14] was inactive. In addition, the AC50 in experiment [10] was 27.4 µM (active); in experiment [11], 25.4 µM (active); in [12], 81.6 µM (active); in experiment [13] it was 56.8 µM (active).

`C[C@]12CC[C@@H]3c4ccc(O)cc4C[C@@H](CCCCCCCCCS(=O)CCCC(F)(F)C(F)(F)F)[C@H]3[C@@H]1CC[C@@H]2O` (stereo not given in full): the result in experiment [1] was inactive. The AC50 in [12] was 10.9 µM (active); in experiment [13], 8.37 µM (active).

With `C#C[C@]1(O)CC[C@H]2[C@@H]3CCC4=CC(=O)CC[C@@H]4[C@H]3CC[C@@]21CC`, the result in experiment [1], in experiment [9], in [10], in experiment [11] and in [14] was inactive. Besides, the AC50 in experiment [16] is 1.12 nM (active) and 0.357 nM (active); in experiment [10] it was 0.451 µM (active); in experiment [11] it was 1 µM (active); in [13], 0.357 µM (active); in [14], 0.222 µM (active).

Take `CCOC(=O)C(C)Oc1ccc(Oc2cnc3cc(Cl)ccc3n2)cc1` (stereo not given): the compound was classed as inactive in experiment [1], in experiment [12] and in experiment [13].

`S=C([S-])NCCNC(=S)[S-].[Mn+2]`: the compound was classed as inactive in experiment [1] and in experiment [8].

Take `CN(C)C(=O)Nc1ccc(Cl)c(Cl)c1`: the outcome in experiment [1], in experiment [8] and in experiment [12] was inactive. Moreover, the AC50 in experiment [13] was 50 µM (active).

Turning to `CCCCOCCOCCOCc1cc2c(cc1CCC)OCO2`, the AC50 was 4.35 µM (active) in [1], 65 µM (active) in [12] and 50 µM (active) in experiment [13]. Moreover, the outcome in [8] was inactive.

Consider `CCCOC(=O)c1ccc(C(=O)OCCC)nc1`, for which, in experiment [1], the AC50 was 3.83 µM (active). Further, the result in experiment [8], in experiment [12] and in experiment [13] was inactive.

As for `c1ccc(Nc2ccccc2)cc1`, the values for the AC50 in [1] and in experiment [12] were 30.3 µM (active) and 74.8 µM (active), respectively. Besides, the call in experiment [8] and in [13] was inactive.

As to `CCCCCCC(C)OC(=O)COc1nc(F)c(Cl)c(N)c1Cl` (stereo not given), the result in experiment [1] was inactive. Besides, the AC50 in [12] was 22.9 µM (active); in [13] it was 17.8 µM (active).
